BAZ2B block: blocks human BAZ2B. Q9UIF8. AlphaScreen BAZ2B-H3K14Ac peptide displacement. Potency, µM (series often up to 114 µM), for inactives: top-dose activity change, negative = inhibition, actives largely listed as inhibitors. 360,000 compounds, 4.4% hits. AID 504333; note: potency is the fitted concentration of half-maximal effect; % is set by controls: 0 for no effect and ±100 for the full control effect; nearly all actives have a fitted effect of over 60% in size
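AlphaScreen displacement of biotin-H3(5-23)K14Ac peptide (50 nM final) from BAZ2B (50 nM final) in PBS pH 7.4, 0.01% Tween-20; complex preformed 30 min RT, then compounds (top 110 uM) 30 min RT, beads 20 min dark.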
HP1b binding inh: HP1-beta chromodomain-methylated histone interaction inhibition; P83916; AlphaScreen HP1-beta / biotin-H3K9me3 peptide binding; Potency, µM (series often up to 114 µM), for the others: at the top dose activity change, negative = inhibition, most hits filed as inhibitors; 390,000 compounds, 0.56% hits; AID 540317; note: potency is the fitted concentration of half-maximal effect; nearly all actives have a fitted effect of over 70% in size
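Compound inhibition of the preformed complex between 50 nM HP1-beta and 50 nM biotinylated H3K9me3 peptide was read by AlphaScreen. Buffer was PBS pH 7.4 with 0.01% Tween-20. Incubations ran 30 min at room temperature, with 10 ug/mL donor/acceptor beads.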
KAT2A inh: inhibitors of human GCN5L2 histone acetyltransferase. Potency, µM (series often up to 58.9 µM), for inactives: at the highest dose activity change, negative = inhibition, most hits filed as inhibitors. 390,000 compounds, 0.21% hits. GCN5L2 HAT assay, ThioGlo1 CoA-SH fluorescence. Q92830; note: potency is the fitted concentration of half-maximal effect; % is set by controls: 0 for no effect and ±100 for the full control effect
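Free CoA generated was detected with ThioGlo1 (50uM) fluorescence at Ex340nm/Em540nm, read immediately and after 20 min at room temperature. Enzyme, 20 nM in HEPES pH 7.5 buffer, saw compounds 15 min before adding 75uM H3(1-25) peptide and 70uM acetyl-CoA.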
JMJD2A Tudor inh: inhibitors of human JMJD2A Tudor domain; Potency, µM (doses to about 114 µM), for inactives: at the highest dose activity change, negative = inhibition, usual class: inhibitors; AlphaScreen JMJD2A-Tudor / H3K4me3 peptide binding; 390,000 compounds, 4.4% hits; note: potency is the fitted concentration of half-maximal effect; % is set by controls: 0 for no effect and ±100 for the full control effect; nearly all actives have a fitted effect of over 50% in size
PLK1 PBD inh: PLK1 (human) polo-box domain binding inhibition. Plk1 PBD binding of FITC phosphopeptide, fluorescence polarization. Potency, µM, for inactives: max response, negative = inhibition, actives largely listed as inhibitors. 360,000 compounds, 2.8% hits. AID 720504; note: potency is the fitted concentration of half-maximal effect; series mostly up to about 57 µM; % is set by controls: 0 for no effect and ±100 for the full control effect; nearly all actives have a fitted effect of over 65% in size
PI5P4K alpha inh: inhibitors of human PI5P4K alpha; P48426; PI5P4Kalpha enzyme, ADP-Glo luminescence, 60 min; hits give low values; max response, %; 330,000 compounds, 1.2% hits; AID 652105; active = max response of -50% or lower; inconclusive = between -30% and -50%; inactive = -30% or higher; note: value at the top dose of about 77 µM; % is set by controls: 0 for no effect and ±100 for the full control effect
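qHTS, 1536-well: enzyme/substrate mix, compound by pin tool, 5 microM ATP final; RT 60 min; ADP-Glo reagents 1 (45 min) then 2 (30 min); luminescence.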
Starred values were filed as active, the others as inactive; [ ] = dose if it differs, or a comment. The list is not random: actives were taken first. Their share in the collection is about 7%. Unless noted, calls come from the whole dose curve; as a rule, active = well fitted curve in the direction sought with a large enough effect; inconclusive = small, poorly fitted or top-dose-only effect, or another doubt; inactive = no such curve, though single readings can be large; an effect the other way counts as inactive or inconclusive.

`CCCCn1c(N)c(N(CCOC)C(=O)c2cc(-c3ccc(OC)cc3)nc3ccccc23)c(=O)[nH]c1=O` gave BAZ2B block -2%, HP1b binding inh 41%, KAT2A inh -7%, JMJD2A Tudor inh -9%, PLK1 PBD inh 1% and PI5P4K alpha inh 7.
For CCc1ccc(NS(=O)(=O)c2ccc3[nH]cc(C(=O)NCCCOC(C)C)c(=O)c3c2)cc1 the results were HP1b binding inh -2%, KAT2A inh -1% and JMJD2A Tudor inh -25%.
For Oc1ccccc1C(=S)N1CCN(c2cccc(Cl)c2)CC1 the results were BAZ2B block 45µM*, HP1b binding inh inconclusive, KAT2A inh -18%, JMJD2A Tudor inh inconclusive, PLK1 PBD inh 12µM* and PI5P4K alpha inh -16.
Screening CC(=O)COc1coc(CN2CCN(c3ccc(F)cc3)CC2)cc1=O returned BAZ2B block -6%, HP1b binding inh 52%, KAT2A inh -6%, JMJD2A Tudor inh -8%, PLK1 PBD inh -10% and PI5P4K alpha inh 1.
For COc1ccccc1CN1CCN(Cc2nc(-c3ccc(C)cc3)oc2C)CC1 the results were BAZ2B block -33%, HP1b binding inh 17%, KAT2A inh -8%, JMJD2A Tudor inh inconclusive, PLK1 PBD inh -3% and PI5P4K alpha inh -2.
Cc1ccccc1NC(=O)CSc1ccncc1 was read as BAZ2B block -23%, HP1b binding inh 29%, KAT2A inh -3%, JMJD2A Tudor inh -4%, PLK1 PBD inh -3% and PI5P4K alpha inh -2.
CN1C2CCC1/C(=C/c1cccn1C)C(=O)/C2=C\c1cccn1C was read as BAZ2B block 45µM*, HP1b binding inh inconclusive, KAT2A inh -4%, JMJD2A Tudor inh 45µM*, PLK1 PBD inh 122% and PI5P4K alpha inh -5.
For O=C(CC1(O)C(=O)Nc2ccccc21)c1cccc(-n2cccc2)c1 (centres undefined) the results were BAZ2B block 50µM*, HP1b binding inh 0%, KAT2A inh -3%, JMJD2A Tudor inh inconclusive, PLK1 PBD inh -5% and PI5P4K alpha inh -3.
For Cc1cccc(N=Nc2c(N)n[nH]c2N)c1 the results were BAZ2B block 40µM*, HP1b binding inh -17%, KAT2A inh inconclusive, JMJD2A Tudor inh inconclusive, PLK1 PBD inh -1% and PI5P4K alpha inh -6.
O=C(CCC(=O)NCCO)NCCO was read as BAZ2B block -22%, HP1b binding inh 37%, KAT2A inh 1%, JMJD2A Tudor inh -6%, PLK1 PBD inh 1% and PI5P4K alpha inh -4.
COc1cccc(-n2ccnc2SCC(=O)Nc2cc(OC)ccc2OC)c1 was read as BAZ2B block 28µM*, HP1b binding inh 45µM*, KAT2A inh inconclusive, JMJD2A Tudor inh 89µM*, PLK1 PBD inh -13% and PI5P4K alpha inh 2.
CC(C)NCC(O)Cn1c2c(c3ccccc31)CCc1c-2cnn1-c1ccccc1 (centres undefined) was read as BAZ2B block inconclusive, HP1b binding inh inconclusive, KAT2A inh 3%, JMJD2A Tudor inh 50µM*, PLK1 PBD inh -3% and PI5P4K alpha inh -3.
Screening O=C(/C=C/c1cccc(Br)c1)Nc1nn[nH]n1 returned BAZ2B block 3%, HP1b binding inh -3%, KAT2A inh 0%, JMJD2A Tudor inh inconclusive, PLK1 PBD inh -1% and PI5P4K alpha inh -69*.
`CCOC(=O)N1CCN(C(=O)CSc2ccc3nnc(-c4cccnc4)n3n2)CC1` gave BAZ2B block 0%, HP1b binding inh 22%, KAT2A inh -14%, JMJD2A Tudor inh -18%, PLK1 PBD inh -10% and PI5P4K alpha inh -1.
Screening O=C(Cc1nnc(CNC(=O)c2ccccc2)s1)Nc1ccc(C(F)(F)F)cc1Cl returned JMJD2A Tudor inh -8%.

Assay outcomes from PubChem BioAssay.
